PHOSPHO1 inh: PHOSPHO1 (human) inhibition. Q8TCT1. recombinant PHOSPHO1, absorbance phosphatase assay. inhibition, % at 13.3 µM. 1.1% of 290,000 active. AID 1565; in the data active = inhibition above about 60%
p-CIP stab down: p/CIP protein destabilization. Q05BA5. F442A p/CIP-EGFP cells, EGFP fluorescence, 16 h. decrease of EGFP signal, % at 10 µM. 0.01% of 290,000 active. AID 1984;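 active = EGFP signal decrease of at least 30% at 10 µM or well 3 SD below plate mean, unless failing retest; inactive = the rest, including hits failing retest or dose response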
NadD block: inhibitors of Staphylococcus aureus NadD; AID 602399; 0.78% of 360,000 active; purified NadD enzyme, colorimetric absorbance read-out; inhibition, % at 20 µM; in the data active = inhibition above about 26%
UBC9 SUMO inh: inhibitors of human SUMOylation (UBC9) | P63279 | HTRF SUMOylation assay, SAE1/SAE2 + UBC9, in vitro | inhibition, % at 35 µM | 0.36% of 290,000 active | AID 2006; in the data active = inhibition above about 50%, passing the limit was not always enough
NadD inh conf: NadD (S. aureus) inhibition, single concentration confirmation. shares compounds with NadD block. purified S. aureus NadD, colorimetric enzyme assay. inhibition, % at 20 µM. 13% of 2,000 active. AID 624309; in the data active = inhibition mostly above about 42%, no sharp cut-off; inactive = mostly below about 42%
Starred values were filed as active, the others as inactive; . = no result shown. An excerpt weighted towards active compounds, which were near 1.8% of everything screened.

SMILES	PHOSPHO1 inh	p-CIP stab down	NadD block	UBC9 SUMO inh	NadD inh conf
Cc1ccc(Cc2cnc(NC(=O)/C(C#N)=C/c3ccc(-c4ccc([N+](=O)[O-])cc4)o3)s2)cc1	-4.0	-7.0	47.7*	0.1	4.1
CCCSC1=N/C(=C\c2ccc3c(c2)OCO3)C(=O)S1	7.8	-5.5	39.7*	12.1	-2.7
CCc1cccc(CC)c1NC(=O)CSc1nnc(CCC(=O)O)c(=O)[nH]1	32.0	-24.9	-4.6	3.1	.
COc1cc(S(=O)(=O)N2CCOCC2)ccc1NC(=O)CSc1nnc(N)s1	64.6*	-2.8	6.8	4.7	.
OCCN1CCN(C(c2cccs2)c2ccc3cccnc3c2O)CC1 (centres undefined)	104.8*	1.8	.	-38.1	.
CCOC(=O)C(Cc1ccccc1)C(=O)Nc1cccc2ccccc12 (centres undefined)	-28.2	-12.1	-5.4	15.8	.
O=C(Nc1nnc(-c2ccc3c(c2)CCCC3)o1)c1ccc(Cl)cc1Cl	-18.1	-9.5	35.9*	-9.5	23.9
Cc1cccc(NS(=O)(=O)c2ccc3c(c2)Cc2cc(S(=O)(=O)Nc4cccc(C)c4C)ccc2-3)c1C	1.7	-9.6	36.1*	-8.6	44.0
Cc1ccc(C(=O)/C=C/c2ccc(-c3ccc(C)cc3)o2)cc1	-38.2	-15.0	34.4*	37.6	4.4
Cc1cccc(NC(=O)c2nc[nH]c2C(=O)NCCN(CCNC(=O)c2[nH]cnc2C(=O)Nc2cccc(C)c2)CCNC(=O)c2[nH]cnc2C(=O)Nc2cccc(C)c2)c1	.	.	41.9*	.	-1.4
COc1ccc(Cl)cc1Nc1nc(-c2sc(NC(=O)CC(C)C)nc2C)cs1	93.8*	0.3	22.9	10.5	.
Nc1ccc(O)c(-c2nc3ccccc3s2)c1	31.0	2.8	63.4*	24.5	22.9
Cc1nc(NC(=O)c2ccco2)sc1-c1csc(Nc2ccc(Cl)cc2)n1	7.2	-6.6	35.9*	15.1	35.7
Cc1nn(-c2ccccc2)c2c1C(c1ccc(O)c(O)c1)N1C(=N2)C(Nc2ccccc2)=Nc2ccccc21 (centres undefined)	-65.9	-8.6	18.4	32.7	.
CCOc1ccc(C(=O)Nc2nnc(NC(=S)Nc3ccccc3)s2)cc1	20.0	-1.2	35.1*	-2.5	11.4
O=C(NCCc1c[nH]c2ccccc12)C1CCC(Cn2c(=S)[nH]c3ccccc3c2=O)CC1 (centres undefined)	29.3	6.4	32.6*	-14.2	25.1
CCOc1ccc(-c2[nH]ncc2-c2ccc(OC)c(OC)c2)c(O)c1	2.6	-7.1	4.3	-26.6	.
CCCn1c(=O)c(C(=O)NNS(=O)(=O)c2ccc(Cl)cc2)c(O)c2ccccc21	3.2	8.1	30.1*	-7.1	23.8
CCCCCC(=O)Nc1cccc(C2=NOC3(C2)C[C@@H](C(N)=O)N(C(=O)Cc2ccc([N+](=O)[O-])cc2)C3)c1 (some centres undefined)	13.3	-0.7	9.1	13.1	.
O=C(/C=C/c1ccc(O)c(O)c1)O[C@H](Cc1ccc(O)c(O)c1)C(=O)O	8.9	-10.0	.	69.0*	.
OC(c1cccc(Cl)c1)c1nc(-c2ccc(Cl)cc2)cs1 (centres undefined)	.	.	-6.6	.	.
CCCCCCCCC[n+]1cccc2c3ccccc3ccc21	-2.9	4.0	5.7	31.7	.
O=C(CN1C(=O)NC2(CCCCCCC2)C1=O)NC1CCCc2ccccc21 (centres undefined)	172.7*	-4.1	-2.9	-5.7	.
CC1(C)CC(=O)C=C(Nc2cccc(F)c2)C1	32.6	0.4	-5.6	13.9	.
COc1ccc(/C=C(\C#N)C(=O)OCC(=O)NCc2ccccc2Cl)cc1	-10.7	-1.0	-1.1	54.6*	.
SMILES	PHOSPHO1 inh	p-CIP stab down	NadD block	UBC9 SUMO inh	NadD inh conf
O=C(CC1c2cc(F)ccc2C=C(c2ccsc2)N1c1ccc(C#CCCO)cc1)c1ccco1 (centres undefined)	.	.	26.5	.	.
CN(C)/C=C1\C(=O)ON=C1c1ccccc1	20.5	6.7	-7.1	-2.5	.
NS(=O)(=O)c1ccc(N=C2C(=O)Nc3ccccc32)cc1	7.2	-3.6	-5.8	12.2	.
CCc1nc2ccc(C(=O)NCCCN3CCCC3=O)cn2c1N(C)C(=O)Nc1ccccc1OC	.	.	6.2	.	.
c1ccn2cc(-c3ccc4c(c3)OCO4)cc2c1	4.1	-4.1	29.0*	39.9	34.9
COc1cc(OC)c(CN2CCC(CO)(CCOc3ccccc3)CC2)c(OC)c1	64.2*	-16.0	-7.3	-4.8	.
Cn1cccc1/C=N/NC(=O)c1sc2cc(Cl)ccc2c1Cl	-36.4	-0.2	.	56.4*	.
O=c1cc(CN2CCN(C/C=C/c3ccccc3)CC2)c2cc(O)c(-c3ccccc3)cc2o1	15.8	0.6	38.7*	9.7	-8.6
Cc1nc(NC(=O)CC(C)C)sc1-c1csc(Nc2ccc(Cl)cc2Cl)n1	54.9	-12.4	25.7	-2.2	.
Cc1cc(=O)oc2cc(OCc3ccc(C(=O)OCC(=O)Nc4ccc(N(C)C)cc4)cc3)ccc12	57.3	-0.2	35.5*	.	5.2
O=C(NC(Cc1c[nH]c2ccccc12)C(=O)N1CCOCC1)c1cccs1 (centres undefined)	20.5	-18.4	-0.1	12.4	.
COc1cc(/C=C2\CC/C(=C\c3cc(OC)c(O)c(OC)c3)C2=O)cc(OC)c1O	11.1	-6.7	23.4	30.1	.
CCOc1ccc(Nc2nc(Cc3nnc(SCC(=O)NC4CCCCC4)n3C)cs2)cc1	15.4	-6.7	8.0	10.2	.
CCCC(C)C(=O)Nc1nc(C)c(-c2csc(Nc3cc(Cl)ccc3C)n2)s1 (centres undefined)	74.3*	-2.2	28.5*	28.1	12.8
COc1ccc(C(=O)NC(NC(=O)c2ccc(OC)c(OC)c2)c2ccccc2F)cc1OC	9.5	0.4	-2.2	2.9	.
C[C@@H]1CN([C@H](C)CO)C(=O)c2cc(NC(=O)c3ccncc3)ccc2O[C@@H]1CN(C)C(=O)Nc1ccccc1	.	.	61.2*	.	47.0*
COCCNC(=O)C1CCC(Cn2c(=S)[nH]c3ccccc3c2=O)CC1 (centres undefined)	-12.9	4.1	-1.6	0.2	.
Cc1ccc2nc(N3C(=O)C(O)=C(C(=O)c4ccco4)C3c3ccc(C)o3)sc2c1 (centres undefined)	39.0	-4.9	26.1*	14.6	35.4
COC(=O)c1ccc(N2C(c3ccsc3)=Cc3cc4c(cc3C2CC(=O)c2ccco2)OCO4)cc1 (centres undefined)	.	.	31.4*	.	15.8
C[C@H](CO)N1C[C@H](C)[C@@H](CN(C)C(=O)Nc2ccc(C(F)(F)F)cc2)Oc2ccc(NC(=O)c3ccncc3)cc2C1=O	.	.	11.5	.	.
CCCCCCN1C[C@@H](n2cc(COC(=O)c3ccccc3)nn2)[C@H](O)C[C@@H]1c1ccc(Cl)cc1	.	.	0.8	.	.
O=C(NCc1nnnn1-c1ccc(F)cc1)C(=O)c1c[nH]c2ccccc12	.	.	-0.3	.	.
C=C1CN(CC(=O)OC)S(=O)(=O)c2ccccc21	31.1	6.2	-1.3	-11.2	.
[O-]/[N+](=N\Nc1ccc(Cl)cc1)c1ccccc1	.	.	2.2	.	.
COc1ccccc1Nc1nc(-c2cccs2)cs1	57.4	-3.7	17.8	43.4	.
O=C(Nc1ccc(-c2ccco2)cc1)C1CCCN(Cc2ccc(CO)o2)C1 (centres undefined)	-44.5	-2.5	4.7	6.1	.
Cc1c(C(=O)OC/C(O)=C(\C#N)c2nc3ccccc3[nH]2)oc2ccc(Br)cc12	5.0	-10.8	43.1*	31.8	4.3

Bioassay records: PubChem, Sanford-Burnham Center for Chemical Genomics
